Hits are enriched below; roughly 3.1% of the tested compounds scored in any of these assays.
Peg3 promoter: reduces Peg3 promoter-driven luciferase expression in HeLa. HeLa PEG-Prom luciferase reporter, luminescence, overnight. inhibition, % at 20 µM. actives 1.7% (n = 360,000). AID 588405;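 active = inhibition of at least 50% at 20 µM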
HIF-2a inh: HIF-2a inhibition | 786-0 RCC cells HIF-2a reporter, luciferase luminescence, overnight | inhibition, % at 18.8 µM | actives 0.72% (n = 360,000) | AID 624352;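 active = inhibition of the luminescence signal of 40% or more relative to plate controls, in a single-dose primary screen at 18.75 µM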
ABHD5 PLIN5 PPI: ABHD5-PLIN5 protein interaction inhibition. inhibition, % at 4 µM. Split G. princeps luciferase complementation, luminescence, 4 h. actives 0.78% (n = 360,000). Q00G26+Q8WTS1;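 active = inhibition above the mean inhibition across every tested compound plus 3 SD, cut at about 22% in these data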
Target sequence (Q00G26 whole entry, looked up): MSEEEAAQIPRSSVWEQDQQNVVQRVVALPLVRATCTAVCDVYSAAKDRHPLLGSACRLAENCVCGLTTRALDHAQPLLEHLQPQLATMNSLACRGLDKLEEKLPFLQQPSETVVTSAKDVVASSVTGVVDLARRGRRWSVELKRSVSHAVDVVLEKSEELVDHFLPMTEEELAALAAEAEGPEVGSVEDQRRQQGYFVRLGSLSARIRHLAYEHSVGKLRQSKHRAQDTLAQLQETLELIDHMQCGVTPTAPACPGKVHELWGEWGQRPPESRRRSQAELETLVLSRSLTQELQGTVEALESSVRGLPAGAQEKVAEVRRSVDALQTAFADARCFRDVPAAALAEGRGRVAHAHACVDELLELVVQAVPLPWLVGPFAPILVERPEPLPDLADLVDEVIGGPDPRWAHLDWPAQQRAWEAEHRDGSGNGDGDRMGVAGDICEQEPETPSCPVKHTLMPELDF
Target sequence (Q8WTS1 whole entry, looked up): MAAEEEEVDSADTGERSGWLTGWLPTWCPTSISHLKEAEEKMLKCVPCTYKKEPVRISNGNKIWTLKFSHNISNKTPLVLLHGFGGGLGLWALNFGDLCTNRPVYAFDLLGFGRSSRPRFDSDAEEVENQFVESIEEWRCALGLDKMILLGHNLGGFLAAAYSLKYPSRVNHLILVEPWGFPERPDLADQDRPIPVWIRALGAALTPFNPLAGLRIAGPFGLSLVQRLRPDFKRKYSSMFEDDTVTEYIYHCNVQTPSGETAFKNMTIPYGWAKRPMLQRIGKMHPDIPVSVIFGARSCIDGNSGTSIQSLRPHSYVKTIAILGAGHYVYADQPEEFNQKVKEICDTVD
CF NFkB inh: blocks PAF-induced NF-kB reporter in cystic fibrosis cells | inhibition, % at 5 µM | actives 0.86% (n = 360,000) | KKLEB NF-kB-GFP reporter, GFP fluorescence overnight | AID 588850;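 active = at least 50% inhibition at 5 µM, scaled per plate between neutral and stimulator controls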;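 note: PAF is a Pseudomonas aeruginosa culture filtrate used as stimulus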
MITF TRPM1 inh: inhibitors of MITF-driven TRPM1 promoter in melanoma cells; SK-MEL-5 TRPM1 promoter luciferase, 24 h; inhibition, % at 12.5 µM; actives 0.83% (n = 330,000);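 active = mean inhibition across replicates of 60% or more, whatever share of single replicates reaches that level; inconclusive = some that reach 60%, reason not given; inactive = mean inhibition across replicates below 60%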
KKLEB tox: CF airway cell cytotoxicity counter-screen | KKLEB CF airway cells viability, ATPlite luminescence, overnight; hits give low values; cells stimulated with P. aeruginosa culture filtrate | activity change (cytotoxicity), % at 5 µM | actives 0.36% (n = 360,000) | AID 602141;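 active = corrected activity change at or below -50% at 5 µM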
Hits are given with their value; – = inactive; ? = inconclusive; · = no result given.

SMILES	Peg3 promoter	HIF-2a inh	ABHD5 PLIN5 PPI	CF NFkB inh	MITF TRPM1 inh	KKLEB tox
C/C(=N\NC(=O)NC1CCCCC1)c1ccco1	–	–	–	–	–	–
CSc1nnc(C)c(/C=C/NOCc2cccc(F)c2)n1	–	–	–	–	–	–
COc1ccc(N=C2NC(=O)/C(=C/c3ccc(O)c(OC)c3)S2)cc1	–	–	–	57	–	–
CCS(=O)(=O)Nc1ccc2[nH]c(=O)[nH]c2c1	–	–	–	–	–	–
CCN(CC)CCCNC(=O)c1[nH]c2ccccc2c1Sc1ccc(Cl)cc1	65	–	–	–	–	–
CC(/C=C(\NC(=O)c1ccccc1)C(=O)N=Nc1c(O)[nH]c2ccc(C)cc12)=C\c1ccccc1	53.4	–	–	52.7	–	–
COc1ccc(S(=O)(=O)c2c(N)n(Cc3ccco3)c3nc4ccccc4nc23)cc1	–	–	24	–	–	–
CCCCn1cnc2c(c(-c3ccccc3)c(-c3ccccc3)n2Cc2ccco2)c1=N	–	–	–	–	·	–
COc1ccc(-c2csc(NC(=O)c3ccccc3F)n2)cc1	–	–	–	–	–	–
Cc1cc(C)cc(C(=O)NCC(=O)OCN2C(=O)c3ccccc3C2=O)c1	52	–	–	–	–	–
O=C(COc1ccccc1)N=C1SC2CS(=O)(=O)CC2N1c1ccc(F)cc1 (centres undefined)	–	–	–	–	–	–
CCNC(=O)N1CCN(CCCC(c2ccc(F)cc2)c2ccc(F)cc2)CC1	–	–	–	–	–	–
CSc1ccc(CN2CCc3c([nH]c4ccccc34)C2)cc1	–	–	–	–	–	–
CCOC(=O)N1CCN(C2=C(NS(=O)(=O)c3ccc(Br)cc3)C(=O)c3ccccc3C2=O)CC1	–	–	–	58	·	–
C/C(=C\C=C\c1ccccc1)C(=O)c1c(C)cc(C)[nH]c1=O	–	–	–	–	–	–
O=C(NN=Cc1ccc2c(c1)CCC2)c1cccc([N+](=O)[O-])c1	–	–	–	–	·	–
CCc1ccc(C(=O)CN2C(=O)NC3(CCCCCC3)C2=O)cc1	–	–	–	–	–	–
CCN1CCN(C2=C(NS(=O)(=O)c3ccc(Br)cc3)C(=O)c3ccccc3C2=O)CC1	–	–	–	–	90	–
C/C(=C\CNc1ncnc2nc[nH]c12)CO	–	–	–	–	–	–
NC(=O)C1CCN(C2=C(NS(=O)(=O)c3ccccc3)C(=O)c3ccccc3C2=O)CC1	–	–	–	–	–	–
N=c1c2c(-c3ccccc3)c(-c3ccccc3)n(Cc3ccco3)c2ncn1Cc1ccco1	105	–	–	–	66	–
COC(=O)C1OC(OC2CC[C@]3(C)C(CC[C@@]4(C)[C@@H]3CC=C3[C@@H]5CC(C)(C)CC[C@]5(C(=O)OC5OC(CO)C(O)C(O)C5O)CC[C@]34C)C2(C)C)C(O)C(O)C1O[C@H]1OCC(O)C(O)C1O (some centres undefined)	–	–	33	–	–	–
CCN(CC)c1ccc(/C=N/NC(=O)c2cccc(S(=O)(=O)Nc3ccccc3OC)c2)cc1	–	–	–	–	–	–
CC1CC1C(=O)OCC(=O)Nc1cccc([N+](=O)[O-])c1 (centres undefined)	–	–	–	–	–	–
CCOc1ccc(-c2cc(C(=O)NCCCn3ccnc3)c3cc(Br)ccc3n2)cc1	106	–	–	–	?	–
SMILES	Peg3 promoter	HIF-2a inh	ABHD5 PLIN5 PPI	CF NFkB inh	MITF TRPM1 inh	KKLEB tox
CCc1cc[n+](C2=C([O-])c3ccccc3C(=O)/C2=N\S(=O)(=O)c2cccs2)cc1	–	–	–	74	97	–
CCC(CC)C(=O)OCC(=O)C1(O)CCC2C3CCC4=CC(=O)CCC4(C)C3C(O)CC21C (centres undefined)	–	–	–	64	–	–
O=C(O)c1ccc(COc2ccc3ccccc3c2)o1	–	–	–	–	–	–
CC1CCc2c(C(=O)Nc3ccc(N4CCOCC4)cc3)csc2C1 (centres undefined)	–	–	–	–	–	–
Cc1ccc(-c2nnc(NCc3nc4ccccc4[nH]3)c3ccccc23)cc1S(=O)(=O)N1CCOCC1	65	–	–	–	–	–
CC1COCC(C)N1C1=C(Cl)C(=O)c2ccccc2C1=O (centres undefined)	100	–	–	–	96	–
CC[N+](CC)(CC)CCOc1ccc(/C=C/c2ccccc2)cc1	–	–	–	52.8	–	–
O=C1c2ccc3c4c(ccc(c24)C(=O)N1CCCCO)C(=O)N(CCCCO)C3=O	–	–	–	–	102.2	–
CCOc1ccc(-c2cc(CCCC(=O)N3CCN(c4ccc(OC)cc4)CC3)no2)cc1	–	50.3	–	–	–	–
Fc1ccc(C2=Nc3cccc4cccc(c34)N2)cc1	–	–	–	–	–	–
Cc1ccc(NC(=O)c2cccs2)cc1[N+](=O)[O-]	–	–	–	–	–	–
O=C1C(NS(=O)(=O)c2ccc(Cl)cc2)=C(N2CCCCC2)C(=O)c2ccccc21	–	–	–	–	–	–
CN1CCN(C2=C(NS(=O)(=O)c3cccs3)C(=O)c3ccccc3C2=O)CC1	–	–	–	–	77	–
Cc1nn2c(N3CCN(C)CC3)cc(C(C)(C)C)nc2c1-c1ccccc1	59	–	–	–	–	–
O=C(C[n+]1ccc2ccccc2c1)c1cccc2ccccc12	–	–	–	–	–	–
COc1cc2[nH]c(=O)n(CCCCCC(=O)N3CC=C(c4ccccc4)CC3)c(=O)c2cc1OC	70	–	–	–	–	–
CC(=O)N(Cc1ccc(F)cc1)C1=C(NCc2ccccc2)C(=O)c2ccccc2C1=O	109.6	67.7	–	92.1	97.8	-52.7
COc1ccc(C(CNC(=O)CCNS(=O)(=O)c2ccccc2C(F)(F)F)N2CCOCC2)cc1 (centres undefined)	–	–	–	–	–	–
Cc1ccc(C(=O)COC(=O)c2nc3nccc(C)n3n2)c(C)c1	–	–	–	–	–	–
CCN(CC)c1ccc(NC(=O)Cn2c(C(C)NC(=O)c3ccc(C)cc3)nc3ccccc32)cc1 (centres undefined)	99	–	–	–	–	–
NC(=O)C1CCN(C2=C(NS(=O)(=O)c3ccc(Br)cc3)C(=O)c3ccccc3C2=O)CC1	–	–	–	–	68	–
C/C(=N\NC(=O)C(C)Nc1cccc(Cl)c1)c1ccc([N+](=O)[O-])cc1 (centres undefined)	–	–	–	–	–	–
COc1ccccc1CCNC(=O)c1cc(-c2ccccn2)nc2ccccc12	51	–	–	–	–	–
CC(CN1CCN(CCOCCO)CC1)CN1c2ccccc2Sc2ccc(Cl)cc21 (centres undefined)	100.6	–	–	–	·	–

Screening results as filed in PubChem BioAssay.
